# Test results: PubChem BioAssay (EPA / NIEHS)
# “And” between values parts separate entries of the source, which are not always exact repeats. Equal entries are not always repeated. Results filed as inconclusive are left out. The source made the active and inactive calls. How the source made its calls: active means hit-call score of the fitted dose curve at least 0.9, where 1 is the maximum; inconclusive means response in the unintended direction; inactive means score below 0.9.
# Target: Cellular tumor antigen p53 (Homo sapiens) (UniProt P04637)
# Sequence (P04637 whole entry, looked up): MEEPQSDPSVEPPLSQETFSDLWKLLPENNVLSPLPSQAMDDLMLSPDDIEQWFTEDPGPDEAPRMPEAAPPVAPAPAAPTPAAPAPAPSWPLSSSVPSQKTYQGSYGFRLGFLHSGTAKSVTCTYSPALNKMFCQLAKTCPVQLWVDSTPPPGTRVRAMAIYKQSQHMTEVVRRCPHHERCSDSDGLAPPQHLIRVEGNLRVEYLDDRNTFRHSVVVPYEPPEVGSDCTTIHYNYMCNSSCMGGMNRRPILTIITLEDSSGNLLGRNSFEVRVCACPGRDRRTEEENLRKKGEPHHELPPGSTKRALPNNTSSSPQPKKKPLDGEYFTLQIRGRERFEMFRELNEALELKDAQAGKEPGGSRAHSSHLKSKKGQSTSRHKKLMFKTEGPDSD
# Test: TOX21_p53_BLA_p3_ratio: Tox21 HCT-116 p53 Agonism Beta-lactamase Assay, Ratio, Phase 3 (AID 2283596)
# Summary of the method: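 HCT116 p53-bla cells (4000/well) given compound in DMSO (217-fold dilution) after 5 h, incubated 16 h at 37C. CCF4-AM substrate 2 h at room temperature; 460/530 nm emission ratio, gain fitted against DMSO.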
Compound,outcome,AC50
COc1ccc(S(=O)(=O)Nc2nnc(CC(C)C)s2)cc1,inactive,
CO[C@H]1/C=C/O[C@@]2(C)Oc3c(C)c(O)c4c(O)c(c(/C=N/N5CCN(C6CCCC6)CC5)c(O)c4c3C2=O)NC(=O)/C(C)=C\C=C\[C@H](C)[C@H](O)[C@@H](C)[C@@H](O)[C@@H](C)[C@H](OC(C)=O)[C@@H]1C,,42.8 µM (active)
CCCN1C[C@H](CSC)C[C@@H]2c3cccc4[nH]cc(c34)C[C@H]21,inactive,
Cc1c(-c2ccccc2)oc2c(C(=O)OCCN3CCCCC3)cccc2c1=O,inactive,
O=S(=O)(O)c1ccc(O)cc1,inactive,
CCCCCCCCC1CO1 (stereo not drawn),inactive,
Cc1ccc(O)c(O)c1,inactive,
O=C(O)c1ccc(Cl)c(Cl)c1,inactive,
COc1cccc2c1[C@@H]1CN(CCCCn3c(=O)[nH]c4c(sc5ncc(-c6ccccc6)nc54)c3=O)C[C@@H]1CO2,inactive,
CCC(C)[C@H]1O[C@]2(C=C[C@@H]1C)C[C@@H]1C[C@@H](C/C=C(\C)[C@@H](O[C@H]3C[C@H](OC)[C@@H](O[C@H]4C[C@H](OC)[C@H](NC(C)=O)[C@H](C)O4)[C@H](C)O3)[C@@H](C)/C=C/C=C3\CO[C@@H]4[C@H](O)C(C)=C[C@@H](C(=O)O1)[C@]34O)O2 (stereo partly drawn),,34.5 µM (active)
COCC(=O)O[C@]1(CCN(C)CCCc2nc3ccccc3[nH]2)CCc2cc(F)ccc2[C@@H]1C(C)C,,19.6 µM (active)
CSc1ccc2c(c1)C(N1CCN(C)CC1)Cc1ccccc1S2 (stereo not drawn),inactive,
CC(C)NCC1CCc2cc(CO)c([N+](=O)[O-])cc2N1 (stereo not drawn),inactive,
O=C1c2cccc(O)c2C(=O)c2c(O)cccc21,inactive,
CO[C@@]12[C@H](COC(N)=O)C3=C(C(=O)C(C)=C(N)C3=O)N1C[C@@H]1N[C@@H]12,,3.24 µM (active)
C=C(Nc1ccc(OCC)cc1)Nc1ccc(OCC)cc1,inactive,
COc1cc2[nH]c(=O)[nH]c(=O)c2cc1OC,inactive,
C[N+]1(CC2COC(c3ccccc3)(C3CCCCC3)O2)CCCCC1 (stereo not drawn),inactive,
C#C[C@]1(OC(C)=O)CC[C@H]2[C@@H]3CCC4=C/C(=N/O)CC[C@@H]4[C@H]3CC[C@@]21CC,,42.8 µM (active)
CO[Si](CCCNc1ccccc1)(OC)OC,inactive,

Compound,outcome,AC50
COc1cc(N)c(Cl)cc1C(=O)NC1CCN(CCCOc2ccc(F)cc2)CC1OC (stereo not drawn),inactive,
C(=C\c1ccccc1)/CN1CCN(C(c2ccccc2)c2ccccc2)CC1,inactive,
CCOc1ccc2nc3cc(N)ccc3c(N)c2c1,,36.4 µM (active)
CCCCC(=O)OCC(=O)[C@]1(O)Cc2c(O)c3c(c(O)c2[C@@H](O[C@H]2C[C@H](NC(=O)C(F)(F)F)[C@H](O)[C@H](C)O2)C1)C(=O)c1c(OC)cccc1C3=O,,8.58 µM (active)
C=CCNC1=C2C[C@@H](C)C[C@H](OC)[C@H](O)[C@@H](C)/C=C(\C)[C@H](OC(N)=O)[C@@H](OC)/C=C\C=C(/C)C(=O)NC(=CC1=O)C2=O,,0.19 µM (active)
CCCC(CCC)C(=O)OC1C[C@H]2CC[C@@H](C1)[N+]2(C)C (stereo partly drawn),inactive,
CC(=O)Oc1ccc(C2(c3ccc(OC(C)=O)cc3)C(=O)Nc3ccccc32)cc1,,641 nM (active) and 515 nM (active)
CCCCCCCCCCCC[n+]1ccc2ccccc2c1,,15 µM (active)
CO[C@H]1/C=C/O[C@@]2(C)Oc3c(C)c(O)c4c(O)c(cc(O)c4c3C2=O)NC(=O)/C(C)=C\C=C\[C@H](C)[C@H](O)[C@@H](C)[C@@H](O)[C@@H](C)[C@H](OC(C)=O)[C@@H]1C,inactive,
Cc1c(C(=O)NN2CCCCC2)nn(-c2ccc(Cl)cc2Cl)c1-c1ccc(Cl)cc1,inactive,
CCOC(=O)/C=C(C)/C=C/C=C(C)/C=C/c1c(C)cc(OC)c(C)c1C,inactive,
CCOc1cc([N+](=O)[O-])c(OCC)cc1N1CCOCC1,inactive,
CCCCCCCCOc1ccccc1C(=O)Nc1ccc(C(=O)OCC[N+](C)(CC)CC)cc1,inactive,
CCCCCCCCNC(C)C(O)c1ccc(SC(C)C)cc1 (stereo not drawn),,18.7 µM (active)
Cc1ccc2c(Cl)cc(Cl)c(O)c2n1,inactive,
CC1=C[C@H](O)CC(C)(C)[C@H]1/C=C/C(C)=C/C=C/C(C)=C/C=C/C=C(C)/C=C/C=C(C)/C=C/C1=C(C)C[C@@H](O)CC1(C)C,,39.9 µM (active)
Cc1ccccn1,inactive,
Cc1cc(CC(C)CC(C)(C)C)n(O)c(=O)c1 (stereo not drawn) (tested in a mixture with another compound),inactive,
COc1cc(NC(C)CCCN)c2ncccc2c1 (stereo not drawn),inactive,

# System: not listed separately
# Test: TOX21_p53_BLA_p4_viability: Viability Assessment in the Tox21 HCT-116 p53 Agonism Beta-lactamase Assay, Phase 4 (AID 2283597);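 further: hits lower the luminescence signal meaning cytotoxicity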
# Summary of the method: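 Following a 16 h exposure at 37C, the treated HCT116 wells were first read for the FRET ratio. They were then lysed with CellTiter-Glo, and ATP luminescence was recorded after 30 min at room temperature.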
Compound,outcome,AC50
COc1ccc(S(=O)(=O)Nc2nnc(CC(C)C)s2)cc1,inactive,
CO[C@H]1/C=C/O[C@@]2(C)Oc3c(C)c(O)c4c(O)c(c(/C=N/N5CCN(C6CCCC6)CC5)c(O)c4c3C2=O)NC(=O)/C(C)=C\C=C\[C@H](C)[C@H](O)[C@@H](C)[C@@H](O)[C@@H](C)[C@H](OC(C)=O)[C@@H]1C,,37.2 µM (active)
CCCN1C[C@H](CSC)C[C@@H]2c3cccc4[nH]cc(c34)C[C@H]21,inactive,
Cc1c(-c2ccccc2)oc2c(C(=O)OCCN3CCCCC3)cccc2c1=O,inactive,
O=S(=O)(O)c1ccc(O)cc1,inactive,
CCCCCCCCC1CO1 (stereo not drawn),inactive,
Cc1ccc(O)c(O)c1,,41 µM (active)
O=C(O)c1ccc(Cl)c(Cl)c1,inactive,
COc1cccc2c1[C@@H]1CN(CCCCn3c(=O)[nH]c4c(sc5ncc(-c6ccccc6)nc54)c3=O)C[C@@H]1CO2,,43.3 µM (active)
CCC(C)[C@H]1O[C@]2(C=C[C@@H]1C)C[C@@H]1C[C@@H](C/C=C(\C)[C@@H](O[C@H]3C[C@H](OC)[C@@H](O[C@H]4C[C@H](OC)[C@H](NC(C)=O)[C@H](C)O4)[C@H](C)O3)[C@@H](C)/C=C/C=C3\CO[C@@H]4[C@H](O)C(C)=C[C@@H](C(=O)O1)[C@]34O)O2 (stereo partly drawn),,9.38 µM (active)
COCC(=O)O[C@]1(CCN(C)CCCc2nc3ccccc3[nH]2)CCc2cc(F)ccc2[C@@H]1C(C)C,,9.78 µM (active)
CSc1ccc2c(c1)C(N1CCN(C)CC1)Cc1ccccc1S2 (stereo not drawn),,34.5 µM (active)
CC(C)NCC1CCc2cc(CO)c([N+](=O)[O-])cc2N1 (stereo not drawn),inactive,
O=C1c2cccc(O)c2C(=O)c2c(O)cccc21,inactive,
CO[C@@]12[C@H](COC(N)=O)C3=C(C(=O)C(C)=C(N)C3=O)N1C[C@@H]1N[C@@H]12,inactive,
C=C(Nc1ccc(OCC)cc1)Nc1ccc(OCC)cc1,inactive,
COc1cc2[nH]c(=O)[nH]c(=O)c2cc1OC,inactive,
C[N+]1(CC2COC(c3ccccc3)(C3CCCCC3)O2)CCCCC1 (stereo not drawn),inactive,
C#C[C@]1(OC(C)=O)CC[C@H]2[C@@H]3CCC4=C/C(=N/O)CC[C@@H]4[C@H]3CC[C@@]21CC,,38.2 µM (active)
CO[Si](CCCNc1ccccc1)(OC)OC,inactive,

Compound,outcome,AC50
COc1cc(N)c(Cl)cc1C(=O)NC1CCN(CCCOc2ccc(F)cc2)CC1OC (stereo not drawn),inactive,
C(=C\c1ccccc1)/CN1CCN(C(c2ccccc2)c2ccccc2)CC1,inactive,
CCOc1ccc2nc3cc(N)ccc3c(N)c2c1,inactive,
CCCCC(=O)OCC(=O)[C@]1(O)Cc2c(O)c3c(c(O)c2[C@@H](O[C@H]2C[C@H](NC(=O)C(F)(F)F)[C@H](O)[C@H](C)O2)C1)C(=O)c1c(OC)cccc1C3=O,inactive,
C=CCNC1=C2C[C@@H](C)C[C@H](OC)[C@H](O)[C@@H](C)/C=C(\C)[C@H](OC(N)=O)[C@@H](OC)/C=C\C=C(/C)C(=O)NC(=CC1=O)C2=O,inactive,
CCCC(CCC)C(=O)OC1C[C@H]2CC[C@@H](C1)[N+]2(C)C (stereo partly drawn),inactive,
CC(=O)Oc1ccc(C2(c3ccc(OC(C)=O)cc3)C(=O)Nc3ccccc32)cc1,,580 nM (active) and 459 nM (active)
CCCCCCCCCCCC[n+]1ccc2ccccc2c1,,23 µM (active)
CO[C@H]1/C=C/O[C@@]2(C)Oc3c(C)c(O)c4c(O)c(cc(O)c4c3C2=O)NC(=O)/C(C)=C\C=C\[C@H](C)[C@H](O)[C@@H](C)[C@@H](O)[C@@H](C)[C@H](OC(C)=O)[C@@H]1C,inactive,
Cc1c(C(=O)NN2CCCCC2)nn(-c2ccc(Cl)cc2Cl)c1-c1ccc(Cl)cc1,,21.4 µM (active)
CCOC(=O)/C=C(C)/C=C/C=C(C)/C=C/c1c(C)cc(OC)c(C)c1C,inactive,
CCOc1cc([N+](=O)[O-])c(OCC)cc1N1CCOCC1,inactive,
CCCCCCCCOc1ccccc1C(=O)Nc1ccc(C(=O)OCC[N+](C)(CC)CC)cc1,,19 µM (active)
CCCCCCCCNC(C)C(O)c1ccc(SC(C)C)cc1 (stereo not drawn),,18.3 µM (active)
Cc1ccc2c(Cl)cc(Cl)c(O)c2n1,,13.7 µM (active)
CC1=C[C@H](O)CC(C)(C)[C@H]1/C=C/C(C)=C/C=C/C(C)=C/C=C/C=C(C)/C=C/C=C(C)/C=C/C1=C(C)C[C@@H](O)CC1(C)C,,35.3 µM (active)
Cc1ccccn1,inactive,
Cc1cc(CC(C)CC(C)(C)C)n(O)c(=O)c1 (stereo not drawn) (tested in a mixture with another compound),,34.1 µM (active)
COc1cc(NC(C)CCCN)c2ncccc2c1 (stereo not drawn),inactive,
